# Screening results from PubChem BioAssay.
# Rows were chosen to be rich in hits. Some 2.4% of all compounds tested hit in one or more screens of this group.
# Platelet DG rel: platelet dense granule release activity | AID 1663 | hit rate 0.22% among 300,000 | human platelet-rich plasma, SFLLRN dense granule ATP release, luminescence | inhibition, %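 (compounds screened at 7.5 µM in platelet-rich plasma)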;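 active means mean replicate score, as percent of positive control, at or above 50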
# SENP7 block: SENP7 protease inhibition; Q9BQF6; recombinant SENP7, Z-RLRGG-aminoluciferin luminescence, 40 min; inhibition, % at 5 µM; hit rate 1.5% among 330,000; AID 434973;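 active means inhibition above about 50% at the single test dose, limit read from the data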
# Target sequence (Q9BQF6 706-1050 limits assumed): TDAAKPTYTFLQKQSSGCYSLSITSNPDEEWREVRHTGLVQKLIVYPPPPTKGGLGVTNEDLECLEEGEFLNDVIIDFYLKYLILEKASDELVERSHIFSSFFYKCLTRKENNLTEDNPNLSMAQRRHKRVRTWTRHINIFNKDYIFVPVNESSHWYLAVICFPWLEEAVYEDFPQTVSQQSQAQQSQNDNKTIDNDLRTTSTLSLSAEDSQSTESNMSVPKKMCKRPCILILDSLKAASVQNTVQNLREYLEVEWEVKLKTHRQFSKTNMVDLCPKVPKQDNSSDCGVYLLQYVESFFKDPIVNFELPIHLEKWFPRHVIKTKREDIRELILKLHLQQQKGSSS
# SENP6 inh: inhibitors of human SENP6 protease; AID 2599; hit rate 1.8% among 330,000; inhibition, % at 10 µM; Recombinant SENP6 catalytic domain, aminoluciferin luminescence; Q9GZR1;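 active means inhibition above about 50% at the single tested dose, limit read from the data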
# SENP8 block-1: blocks the human protease SENP8; purified SENP8, Z-RLRGG-aminoluciferin cleavage, luminescence; inhibition, % at 10 µM; AID 2540; hit rate 1.2% among 330,000; Q96LD8; in the data active means inhibition above about 50%
# SENP8 block-2: SENP8 (human) protease inhibition | Q96LD8 | recombinant SENP8, Nedd8 substrate fluorescence | inhibition, % at 20 µM | hit rate 0.64% among 360,000; in the data active means inhibition mostly above about 40%, no sharp cut-off; inactive means mostly below about 27%
# SENP8 conf: human SENP8 inhibition, confirmed | shares compounds with SENP7 block | Recombinant SENP8, Z-RLRGG-aminoluciferin luminescence, 60 min | inhibition, % at 12.5 µM | hit rate 40% among 6,200 | AID 488912;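 active means mean inhibition across replicates above about 50%, limit read from the data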
# SENP6 confirm: human SENP6 inhibition, confirmed; shares compounds with SENP7 block; recombinant SENP6, Z-RLRGG-aminoluciferin luminescence; inhibition, % at 12.5 µM; hit rate 58% among 6,200; AID 488915
# SENP7 conf: human SENP7 inhibition, confirmed. shares compounds with SENP7 block. recombinant SENP7, Z-RLRGG-aminoluciferin luminescence, 40 min. inhibition, % at 12.5 µM. hit rate 69% among 6,200. AID 488917
# Casp3 SENP sel: inhibits human caspase-3 in SENP selectivity test. shares compounds with SENP7 block. purified caspase-3, Z-DEVD-aminoluciferin luminescence, 60 min. inhibition, % at 12.5 µM. hit rate 60% among 6,200. AID 488918;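 active means mean inhibition above about 50%, limit read from the data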
# Target sequence (P42574 28-227 limits assumed): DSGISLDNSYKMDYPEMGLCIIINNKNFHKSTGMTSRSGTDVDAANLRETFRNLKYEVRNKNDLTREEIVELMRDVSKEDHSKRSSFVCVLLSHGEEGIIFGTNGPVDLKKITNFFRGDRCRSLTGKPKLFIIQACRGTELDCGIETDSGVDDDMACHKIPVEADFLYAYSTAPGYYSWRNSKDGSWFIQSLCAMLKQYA
# Luc interf: interferes with luciferase luminescence in SENP counter-screen | shares compounds with SENP7 block | Pre-incubated SENP8/Z-RLRGG-aminoluciferin, luciferase luminescence interference | inhibition, % at 12.5 µM | hit rate 39% among 6,200 | AID 488919;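 active means mean inhibition above about 50% when retested at one dose, limit read from the data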
# A number is an active result; 0 = inactive; - = not tested or not shown.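 How the source made its calls, unless noted: active means mean inhibition above about 50% in the one-dose retest (limit read from the data); inactive means the rest.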
SMILES,Platelet DG rel,SENP7 block,SENP6 inh,SENP8 block-1,SENP8 block-2,SENP8 conf,SENP6 confirm,SENP7 conf,Casp3 SENP sel,Luc interf
Cc1cc(C)c(S(=O)(=O)N2CCCCC2CCNC(=O)C(=O)NCc2ccccn2)c(C)c1 (centres undefined),0,0,0,0,0,-,-,-,-,-
Cc1ccc(S(=O)(=O)N(C)C)cc1NC(=O)Cn1c(CN2CCOCC2)nc2ccccc2c1=O,0,0,0,0,0,-,-,-,-,-
CCCCc1ncc(CN2CCC(n3nccc3NC(=O)C(OC)c3ccccc3)CC2)[nH]1 (centres undefined),0,0,0,0,0,-,-,-,-,-
Cc1ccsc1/C=N/N=C/c1sccc1C,0,98,0,95,0,0,98,103,86,87
CN(CCCC(=O)O)c1ccc(N=Nc2ccc([N+](=O)[O-])cc2)cc1,0,54,90,81,0,84,84,0,76,0
C(=C\n1nnc2ccccc21)/c1ccccn1,0,79,76,74,0,81,80,96,89,74
CCOC(=O)c1sc(NC(=O)COC(=O)c2ccco2)nc1C,0,0,0,0,0,-,-,-,-,-
O=C1C(C=Nc2ccccc2O)=C(O)c2ccccc21,0,0,96,95,45,88,95,100,95,96
COc1cc(/C=C(\C#N)c2nc3ccccc3o2)ccc1O,0,80,95,90,0,94,94,99,86,0
CC1=C(C(N)=O)C(c2ccccc2F)n2nc(CCCO)nc2N1 (centres undefined),0,0,0,0,0,-,-,-,-,-
Cc1ccc(-c2nnc(-c3ccc4ccccc4c3)o2)cc1,-,-,-,-,0,-,-,-,-,-
COc1ccc(C(=O)Nc2cccc(C)c2)cc1,56,90,92,78,0,84,86,99,92,85
Cc1cccc(NC(=O)c2ccco2)c1C,0,0,0,0,0,-,-,-,-,-
CCc1ccc(C(=O)NNC(=O)c2cccc(N3C(=O)CCC3=O)c2)cc1,0,0,0,0,0,-,-,-,-,-
COc1ccc(-c2nc(-c3cccnc3)no2)cc1,0,84.3,77.2,67.1,0,77.5,78.0,96.0,86.5,0
Nc1nc2ccccc2n1C(=O)c1ccccc1,0,96,96,86,0,70,93,100,96,0
CC(C)n1cc(/C=N/Nc2ccc(C(=O)O)cc2)c2ccccc21,0,61,82,80,0,90,89,96,61,55
CCOC(=O)c1sc(NC(=O)c2cccs2)nc1C,-,-,-,-,0,-,-,-,-,-
Cn1ncc(N=Cc2ccccc2[N+](=O)[O-])c1C(N)=O,0,0,0,0,0,-,-,-,-,-
Brc1ccc(N=NNc2ccccc2)cc1,0,0,51,0,0,68,74,88,0,0
CC(=O)Nc1cccc(-c2csc(Nc3ccc(C)cn3)n2)c1,0,58,69,0,0,66,64,87,0,0
Cc1ccc(/C=C/c2nc3ccccc3c(=O)[nH]2)cc1,0,98,90,86,0,0,55,0,0,0
CSc1cccc(NC(=O)c2cnn3ccccc23)c1,0,71,76,0,0,72,70,91,65,72
COc1ccc(-c2csc(Nc3cccc(C)n3)n2)cc1C,0,-,-,-,0,-,-,-,-,-
Cn1c(=O)c(=O)n(C)c2cc(S(=O)(=O)N3CC(=O)N(CCc4ccccc4)C(=O)C3)ccc21,0,0,0,0,0,-,-,-,-,-
SMILES,Platelet DG rel,SENP7 block,SENP6 inh,SENP8 block-1,SENP8 block-2,SENP8 conf,SENP6 confirm,SENP7 conf,Casp3 SENP sel,Luc interf
COc1cccc(/C=N/NC(=O)c2ccoc2C)c1O,98,95,92,87,0,93,93,100,97,0
CC(C)(C)NC(=O)C(C1CC1)n1c(-c2ccccc2)nc2ccccc21 (centres undefined),-,-,-,-,0,-,-,-,-,-
O=[N+]([O-])c1cccc(/C=N/Nc2nccnc2Cl)c1,0,93,94,83,0,91,91,100,97,83
COc1cc(Cn2c(N)c(C#N)c3nc4ccccc4nc32)cc(OC)c1,0,0,88,0,0,0,0,0,0,0
COc1cccc(Cn2c(N)c(C#N)c3nc4ccccc4nc32)c1OC,0,0,85,0,0,0,0,0,0,0
Fc1ccc(-c2ccc3c(c2)C2CC3CCN2)cc1 (centres undefined),-,-,-,-,0,-,-,-,-,-
Cc1ccnc(NC(=O)c2ccc3c(c2)S(=O)(=O)c2ccccc2C3=O)c1,0,92,87,84,0,0,0,97,64,0
O=C(O)c1ccc(N/N=C/c2cn(Cc3ccccc3F)c3ccccc23)cc1,0,0,84,88,0,96,95,99,0,0
CS(=O)(=O)c1cccc(C(=O)Nc2cccc(-c3nc4ccccc4[nH]3)c2)c1,0,96,96,91,0,96,97,102,0,96
Clc1ccc(-c2nnc(-c3cccnc3)o2)cc1,0,0,0,0,0,-,-,-,-,-
COc1ccc(-n2ncc3c(N4CCN(c5cccc(C)c5C)CC4)ncnc32)cc1,0,0,0,0,0,-,-,-,-,-
Cn1ccnc1SCC(=O)Nc1ccc(Br)cc1C(F)(F)F,0,0,0,0,0,-,-,-,-,-
O=C(Nc1ccc(NC(=O)c2cccs2)cc1)c1cccs1,0,0,0,0,0,-,-,-,-,-
O=C(COC(=O)c1ccccc1Nc1ccc(SC(F)F)cc1)NCc1ccco1,0,0,65,0,0,0,0,0,0,0
CCC(=O)N1CCCC1(C)C(=O)Nc1ccc(C)c(C)c1 (centres undefined),-,-,-,-,0,-,-,-,-,-
Cc1ccsc1/C=N/NC(=O)c1ccc2c(c1)OCCO2,0,83,79,65,0,84,79,95,90,81
CN(N=Nc1cccc([N+](=O)[O-])c1)c1ccccc1,0,0,51,0,0,0,50,73,0,0
CCOc1ccc(N/C=C/C(=O)c2ccc(OC)cc2)cc1,0,0,0,0,0,-,-,-,-,-
COc1cccc(C=NNC(=S)NN=Cc2cccc(OC)c2OC)c1OC,-,-,-,-,0,-,-,-,-,-
Cc1[nH]n(-c2ccc([N+](=O)[O-])cc2)c(=O)c1C=NCC1CCCO1 (centres undefined),0,0,0,0,0,-,-,-,-,-
CC(C)CN(CC(C)C)C(=O)CN1C(=O)NC2(CCCc3ccccc32)C1=O (centres undefined),0,0,0,0,0,-,-,-,-,-
Cc1ccc(N/C=C/C(=O)c2cccs2)cc1C,0,83,88,85,0,91,92,100,84,85
O=C(Nc1nccs1)c1cc2c(s1)CCCCC2,0,98,95,95,0,98,99,102,97,87
COc1cccc(/C=C/C(=O)NNC(=O)c2cc(C)oc2C)c1,0,0,0,0,0,-,-,-,-,-
COC(=O)C[C@H]1C=C[C@@H](C(C(=O)OC)C(=O)OC)CN1C(C)=O,-,-,-,-,0,-,-,-,-,-
